Drawing on PubChem BioAssay AID2507 (National Center for Advancing Translational Sciences (NCATS), 2010), this text covers Potency for 40 compounds.

Molecules are shown by their SMILES. Inconclusive results are not listed. Calls of active or inactive are those of the source. The call rests on the fitted dose curve; in most records, active means well fitted inhibition curve with a large enough effect; inconclusive means small, poorly fitted or top-dose-only effect, or effect the other way; inactive means flat fitted curve, though single readings scatter.

A short description of this assay: Secondary Assay for General miRNAs Modulators and/or Inhibitors/Activators of miR-21: miR-30 Firefly Luciferase Assay. Conditions: HeLa miR-30 FLuc reporter, luminescence, 48 h; series mostly up to 38.3 µM. An excerpt:
MLSCN Grant: 1 R21 NS059478-01 Assay Provider: Qihong Huang, The Wistar Institute NCGC Assay Overview: MicroRNAs (miRNAs) are endogenously encoded small (~20-25 nucleotides), nonprotein-coding RNAs that are involved in post-transcriptional repression of target messenger RNAs (mRNAs) (Le and Hannon, 2004). Estimated to be involved in the regulation of 30% of all protein-coding mRNAs (Filipowicz et al., 2008), miRNAs play a significant role in many biological processes including cellular differentiation and tissue development (Ghildiyal and Zamore, 2009). […] Compounds active in the miR-21 FLuc assay were clustered using Leadscope and active chemical series were prioritized based on chemical properties, potential for medicinal chemistry optimization, and SAR. Within each chemical series, representative compounds were re-acquired to test for activity in a secondary assay based on the quality of their CRC, efficacy, and potency. The secondary assay to determine if compounds active in the miR-21 FLuc assay were potentially specific for miR-21 and were not general modulators of the miRNA pathway was another cell-based FLuc reporter gene assay, this time targeting miR-30. Compounds found active in both the miR-21 FLuc and miR-30 FLuc assays are not considered miR-21 specific compounds, and may be general miRNA modulators.
NCGC Assay Protocol Summary: Reagents: HeLa cells stably expressing firefly luciferase (FLuc) under the control of a CMV promoter (upstream) and a miR-30 binding sequence directly downstream of the gene. These cells also stably express miR-30. Control compounds used were compound C3 (provided by collaborator), N6-phenyladenosine (MP Biomedicals, 0215379625), and DMSO. Assay Summary: 6uL of HeLa miR-30-FLuc cells in assay buffer (DMEM, Invitrogen #21063-029; 10% FBS, HyClone #SH30071.03) were dispensed at 1000cells/well (1.7 x 10^5 cells/mL) into Greiner solid-white TC-treated 1536-well plates using a Multidrop Combi (Thermo Fisher Scientific). Plates were incubated for one hour at 37 degree Celsius, 95% humidity, 5% CO2. These assay plates were then treated with 23nL of compound or DMSO using a Kalypsys pin tool, which allows for delivery of a 24-point titration of each compound to the assay plate, with a final compound concentration ranging from approximately 40uM to 5pM. Assay plates were then incubated for 48 hours. After incubation, plates were allowed to come to RT for one hour prior to delivery of 3uL of 3X luciferase detection reagent. After a 15 minute incubation to allow for cell lysis, luciferase activity was measured using a ViewLux CCD imager (PerkinElmer), with an average exposure time of 2-12 seconds. Keywords: NIH Roadmap, MLPCN, MLSMR, qHTS, miR-21, miR-30, microRNA, firefly luciferase, FLuc.
Consider `Nc1c(-c2nc(-c3ccncc3)no2)nnn1CC(=O)Nc1ccccc1`, for which the Potency result is “inactive”.
As to `CCc1cccc(-n2nnc(-c3nsc(NC(=O)c4cccs4)n3)c2C)c1`, the Potency is 7.11 µM (active).
For `CCc1nonc1NC(=O)c1oc2ccc(C)cc2c1C`, the Potency was 4.49 µM (active).
Then `CCC(Oc1ccccc1F)C(=O)N1CCC(c2nc3ccccc3s2)CC1` (stereo not given), with “inactive”.
With `CCc1ccc(-n2nnc(-c3nc(-c4cccs4)no3)c2N)cc1`, the Potency was 1.42 µM (active).
Consider `CN(C)c1ccc(CNc2nc(-c3ccco3)nn2S(C)(=O)=O)cc1`, for which the Potency was 2.83 µM (active).
Then `Cc1ccc(-c2nc(NCc3ccco3)n(S(C)(=O)=O)n2)cc1`, with 11.3 µM (active); and `COc1nc(Nc2cccc(C(F)(F)F)c2)nc(OC)n1`, with 22.5 µM (active).
With `COc1cc(-c2nc3cnccn3c2Nc2ccc(C(C)C)cc2)ccc1O`, the Potency was 2.25 µM (active).
Take `COc1ccc(-c2nnc(SCC(=O)Nc3cccc(F)c3)s2)cc1`: the Potency is 8.95 µM (active).
For `Cc1ccc2c(C)c(C(=O)N(C)C(C)c3ccncn3)oc2c1C` (stereo not given), the Potency was 22.5 µM (active).
Turning to `COc1ccc(-c2nc(SCc3ccccc3)n(S(C)(=O)=O)n2)cc1`, the Potency was 11.3 µM (active).
Consider `O=C(CSc1nnc(-c2ccc(O)cc2)o1)Nc1ccccc1Br`, for which the Potency was 1.13 µM (active).
Regarding `Cc1cccc(OCc2nnc(SCC(=O)Nc3ccc(N4CCOCC4)cc3)o2)c1`, the Potency entry was “inactive”.
As for `CC(C)C(=O)Nc1nc2c(s1)CC(C(C)(C)C)CC2` (stereo not given), the Potency is 0.895 µM (active).
On to `Cc1c(-c2nsc(NC(=O)c3cccs3)n2)nnn1-c1ccc(F)cc1`, for which the Potency was 0.895 µM (active).
Consider `O=S(=O)(c1ccc(F)cc1)n1ccc(-c2cnc(-c3ccccc3)s2)n1`, for which the Potency is 6.34 µM (active).
For `Cc1cccc(-n2nnc(-c3nc(-c4cccs4)no3)c2N)c1C`, the Potency is 0.159 µM (active).
Consider `CC(C)(C)c1ccc(NC(=O)CSc2nnc(-c3n[nH]c4ccccc34)o2)cc1`, for which the Potency is 11.3 µM (active).
In the case of `O=C(COc1ccccc1F)Nc1ccc(-c2nc3ccccc3s2)cc1`, the Potency is 3.18 µM (active).
For the compound `COc1ccc(NC(=O)CSc2nc(SC)ns2)c(OC)c1`, the Potency is 5.04 µM (active).
Then `Cc1ccc(NC(=O)Cn2nnc(-c3nc(-c4ccc(Cl)cc4)no3)c2N)cc1C`, with “inactive”; and `Cc1ccc(-n2nnc(-c3nc(-c4cccs4)no3)c2N)cc1C`, with 2.52 µM (active).
On to `Cc1cc(C)n2c(SCc3ccccc3Cl)nnc2n1`, for which the Potency was 14.2 µM (active).
For `Cc1nnc(SCc2nc(N)nc(Nc3ccccc3)n2)s1` the value was 22.5 µM (active); for `CCCn1c(=O)c2sccc2n2c(CCCC(=O)Nc3ccc(Oc4ccc(Cl)cc4)cc3)nnc12`, “inactive”.
As for `N#Cc1cc2cc3c(cc2nc1SCC(=O)N1CCOCC1)OCO3`, the Potency was 0.798 µM (active).
On to `Cc1cc(C)cc(NC(=O)CSc2nnc(-c3ccccc3C)o2)c1`, for which the Potency is 11.3 µM (active).
Take `COc1ccc(OCC(=O)Nc2cc(-c3nc4ccccc4s3)ccc2C)cc1`: the Potency is 4.49 µM (active).
As to `c1ccc(CSc2nnc3ccc(-c4cccs4)nn23)nc1`, the Potency was 11.3 µM (active).
With `Cc1c(-c2nc(-c3ccc(C(F)(F)F)cc3)no2)n(C)oc1=O`, the Potency is 0.503 µM (active).
On to `COCC(=O)Nc1c(C(=O)Nc2ccc3c(c2)OCCO3)oc2ccccc12`, for which the Potency was 0.634 µM (active).
Then `COc1ccccc1C(=O)n1nc(-c2ccco2)nc1NCc1ccc(Cl)cc1`, with 7.98 µM (active); and `COc1ccccc1NC(=O)C/C(C)=N/NC(=O)c1ccccn1`, with “inactive”.
In the case of `Cc1ccc(SCC(=O)Nc2ccc3oc(-c4ccc(F)cc4)nc3c2)cc1`, the Potency is 11.3 µM (active).
For the compound `CCc1nonc1NC(=O)c1oc2cc(C)c(C)cc2c1C`, the Potency is 3.18 µM (active).
For `CCc1nonc1NC(=O)c1oc2ccccc2c1C`, the Potency is 12.6 µM (active).
`COc1cccc(-n2nnc(-c3nc(-c4cccs4)no3)c2N)c1`: the Potency is 0.634 µM (active).
In the case of `Nc1c(-c2nc(-c3ccccc3Cl)no2)nnn1-c1ccccc1F`, the Potency is 0.4 µM (active).
For `COc1ccc(NC(=O)c2ncn(-c3ccccc3)n2)cc1Cl` the value was 14.2 µM (active).
